Source: PubChem BioAssay
A selection: hits, their analogues and other compounds. The true share with any hit is near 2.6%.
PHOSPHO1 inh = inhibitors of human PHOSPHO1 phosphatase | 290,000 compounds, 1.1% hits | inhibition, % at 13.3 µM | AID 1565 | recombinant PHOSPHO1, absorbance phosphatase assay | Q8TCT1; in the data active = inhibition above about 60%
eIF4H inh = inhibitors of RNA binding by human eIF4H | Q15056 | eIF4H fluorescence polarization binding assay | inhibition, % at 35 µM | 290,000 compounds, 0.94% hits | AID 2012;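 note: calls also rest on retests at 20 µM and on dose response follow-up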
A3G deaminase = blocks human APOBEC3G single-stranded DNA deamination; Q9HC16; recombinant A3G, ssDNA deamination FAM/TAMRA fluorescence; inhibition, % at 20 µM; 330,000 compounds, 0.28% hits; AID 493012;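 active = inhibition of at least 40% at 20 µM, with no more than 30% in the related APOBEC3A deaminase screen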
Target sequence (Q9HC16 whole entry, looked up): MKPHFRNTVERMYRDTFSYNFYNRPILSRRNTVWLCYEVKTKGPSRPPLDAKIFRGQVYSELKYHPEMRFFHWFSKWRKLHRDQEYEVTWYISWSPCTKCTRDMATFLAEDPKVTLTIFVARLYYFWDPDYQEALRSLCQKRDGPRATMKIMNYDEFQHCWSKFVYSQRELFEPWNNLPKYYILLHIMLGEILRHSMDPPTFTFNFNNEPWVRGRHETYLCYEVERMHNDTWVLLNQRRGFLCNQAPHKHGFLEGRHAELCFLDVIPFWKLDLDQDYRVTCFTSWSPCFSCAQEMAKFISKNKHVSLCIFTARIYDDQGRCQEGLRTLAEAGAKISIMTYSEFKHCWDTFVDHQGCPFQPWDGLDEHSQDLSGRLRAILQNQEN
PABP FP inh = blocks human PABP binding to poly(A) RNA. fluorescence polarization. AID 2014. P11940. 290,000 compounds, 1% hits. calls only at 35 µM;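 note: calls also rest on retests at 20 µM and on dose response follow-up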
MLLE-PAM2 inh = blocks PAM2 peptide binding to the PABP1 MLLE domain; 360,000 compounds, 0.36% hits; P11940; inhibition, % at 20 µM; AID 588489; GST-MLLE / FITC-PAM2 fluorescence polarization; in the data active = inhibition above about 35%, passing the limit was not always enough
A3A deaminase = human APOBEC3A DNA deaminase inhibition; 330,000 compounds, 0.41% hits; P31941; recombinant A3A, FAM/TAMRA ssDNA deamination fluorescence; inhibition, % at 20 µM;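 active = at least 40% inhibition at 20 µM here, with at most 30% in a related deaminase screen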
Of the large screens only hits and unclear results are named; the others gave an inactive call. Unless noted, the rule behind the calls is not given here.

COc1ccc(NC(=O)C2C3C=CC(C3)C2C(=O)O)cc1 (stereo unspecified)	none
COCCNC(=O)c1cc2c(c(-c3cccc(C#CC(C)(C)O)c3)n1)[C@@H](CCO)N(S(=O)C(C)(C)C)C2 (stereo partly specified)	none (no result: PHOSPHO1 inh, eIF4H inh, A3G deaminase, PABP FP inh, A3A deaminase)
Cc1sc(NC(=O)c2sc3nc4c(C)cccc4cc3c2N)c(C#N)c1C	none
O=C1CCCCC1Sc1nnc(Cc2cccs2)n1CCc1ccccc1 (stereo unspecified)	PHOSPHO1 inh 71
COc1ccc(NC(=O)Nc2cc(C)cc(C)c2)cn1	MLLE-PAM2 inh 66
CCOC(=O)C1CCCN(S(=O)(=O)c2cccc3cccnc23)C1 (stereo unspecified)	none
Cc1ccc(C)c2sc(N)nc12	none
CCOC(=O)C1=C(O)/C(=C\c2cccs2)N=C1C	none
CCCCCCCCCn1c2c(c(=N)c3c1CCC3)CCC2	none
CN(CCc1ccccn1)C(=O)CCC1CCCN(C(=O)c2ccsc2)C1 (stereo unspecified)	PHOSPHO1 inh 61
CC(=O)c1c2c3c(c(Br)ccc3n(C)c1=O)C(=O)c1ccccc1-2	MLLE-PAM2 inh 59 (no result: eIF4H inh, PABP FP inh)
O=C1OC(c2cccs2)=N/C1=C/c1ccc(-c2cccc(C(=O)O)c2)o1	PABP FP inh active (no result: A3G deaminase, A3A deaminase)
CC(C)CC(NC(=O)c1ccccc1)C(=O)N/N=C/c1ccco1 (stereo unspecified)	eIF4H inh 58, PABP FP inh active
O=C(COc1ccccc1F)Nc1ccc2c(c1)OCCO2	none
CC[n+]1c(/C=C/Nc2ccccc2)oc2ccccc21	PHOSPHO1 inh 101.4
CCOc1cc(/C=C/c2cccc[n+]2C)ccc1O	none
O=C(NC(=S)Nc1cccc2cccnc12)c1cccs1	MLLE-PAM2 inh 48
C/C(=N/N=C(\C)c1ccccc1O)c1ccccc1O	PABP FP inh active
COc1ccccc1-n1nnnc1SCC(=O)NCC1(N2CCCCC2)CCCCC1	none (no result: PHOSPHO1 inh, eIF4H inh, A3G deaminase, PABP FP inh, A3A deaminase)
CC(NC(=O)Cn1cnc2c1c(=O)n(C)c(=O)n2C)c1ccccc1 (stereo unspecified)	PABP FP inh active
Cc1cccc(/C=C/c2nc3ccccc3c(=O)n2Cc2ccccc2)c1	eIF4H inh 76, PABP FP inh active
COC(=O)/C(=C\c1ccc([N+](=O)[O-])o1)NC(=O)c1ccccc1	PABP FP inh active
CCn1c(O)c(/C=C/C=C/C=Nc2ccccc2)sc1=S	none
COc1ccc(-c2n[nH]c(=S)o2)c(OC)c1	PHOSPHO1 inh 103
O=C(CCn1c(=S)[nH]c2cc3c(cc2c1=O)OCO3)N1CCc2ccccc2C1	PHOSPHO1 inh 66 (no result: MLLE-PAM2 inh)
COC(=O)c1ccccc1NC(=O)CSc1nc(N)cc(=O)[nH]1	eIF4H inh 90.1
O=C1CCCC(O)=C1C(C#Cc1ccccc1)C1=C(O)CCCC1=O	none
O=C(NC(=S)NC(CO)Cc1ccccc1)c1ccc(F)cc1 (stereo unspecified)	MLLE-PAM2 inh 33
O=C(CCCSc1nc2ccccc2s1)Nc1nccs1	none
COC(=O)c1cc(F)c(-n2cncn2)c(F)c1	none
Cc1nc(NC(=O)c2c(-c3ccccc3)noc2C)sc1C(=O)N(C)C	none
Cc1cc(C)c(NC(=O)c2cc3c(nc4sccn43)s2)c(C)c1	PHOSPHO1 inh 71.1
C(=N\Nc1nn[nH]n1)/c1ccccc1	PHOSPHO1 inh 71
Nc1c(C(=O)Nc2ccccc2F)sc2nc(-c3ccco3)ccc12	eIF4H inh 90.0, PABP FP inh active
CC(=O)Nc1ccc2cc3ccc(NC(C)=O)cc3nc2c1	eIF4H inh 77, PABP FP inh active (no result: A3G deaminase, A3A deaminase)
CCOC(=O)c1cc(NC(=O)NC2CCCCC2)c(C)nc1C	none
O=C(CCCn1c(=S)[nH]c2cc3c(cc2c1=O)OCO3)N1CCN(c2ccccc2)CC1	PHOSPHO1 inh 69
CCOC(=O)c1ccc(CN2CCCC(C)(C(=O)NCCOC)C2)cc1 (stereo unspecified)	none (no result: PHOSPHO1 inh, eIF4H inh, A3G deaminase, PABP FP inh, A3A deaminase)
O=C(Cc1ccc(Br)cc1)N(Cc1ccccc1)c1ccccn1	PHOSPHO1 inh 62.9
CCOC(=O)c1c(-c2ccccc2)csc1NC(=O)/C(C#N)=C/c1ccc(OC)c(OC)c1	none
N#Cc1c(-c2ccco2)cc(-c2ccccc2)[nH]c1=O	eIF4H inh inconclusive, PABP FP inh active
CCOc1ccc(-c2n[nH]c(=S)o2)cc1	none
O=C(NNc1ccc(Cl)cc1)c1sccc1Cl	MLLE-PAM2 inh 42
O=C(COc1ccccc1)NCC(c1ccco1)N1CCN(c2ccccc2)CC1 (stereo unspecified)	none (no result: PHOSPHO1 inh, eIF4H inh, PABP FP inh)
CCOC(=O)CN1C(c2ccc(O)cc2)Nc2ccc(Br)cc2C1c1ccccc1 (stereo unspecified)	none
NNc1nc2c(-c3cccc(C(F)(F)F)c3)nnn2c2ccccc12	none
CC(=O)NC1=NN(C(C)=O)C2(S1)C(=O)N(C(C)=O)c1ccc(C)cc12 (stereo unspecified)	none
COCCNC(=O)COc1ccc(C)cc1C(=O)c1cc(C#N)c(=O)n(C2CC2)c1	eIF4H inh active, PABP FP inh active
O=Cc1c(Cl)nc2ccccn12	none
Cc1ccc(/C=N/NC(=O)Cn2cnc3ccccc32)cc1	eIF4H inh 89, PABP FP inh active
CCOC(=O)Cc1csc(NC(=O)c2sc3nc4ccc(C)cc4cc3c2N)n1	none
Cc1cc2c(N)cccc2nn1	eIF4H inh 96, PABP FP inh active
COC(=O)c1sc2nc(-c3ccco3)ccc2c1N	eIF4H inh 55.1
CCOC(=O)CNC(=O)CSc1nc(-c2cccc(C)c2)ns1	MLLE-PAM2 inh 41
O=C(N/N=C/c1ccco1)c1cc(-c2cccs2)[nH]n1	eIF4H inh 59.8, PABP FP inh active
COC(=O)CCCC1=CC2=CC(=O)C(C)(OC(=O)c3cccs3)C(=O)C2=CN1CCN1CCOCC1 (stereo unspecified)	PABP FP inh active
CC(C)c1cccc(C(C)C)c1NC(=O)c1ccc(OCC(=O)NCc2ccccc2)cc1	none (no result: MLLE-PAM2 inh)
Cc1nc2ccccc2cc1C(=O)N/N=C/c1ccco1	eIF4H inh 87.3
COc1ccc(-c2cc3ccc(OC(C)C(=O)O)cc3oc2=O)cc1 (stereo unspecified)	none (no result: PHOSPHO1 inh)
Cc1ccc2c(C(=O)CN3CCN(C(=O)c4ccco4)CC3)c(C)[nH]c2c1	none
CCc1ccc2[nH]c(=O)c(C3C(C#N)=C(N)Oc4c3ccc3cccnc43)cc2c1 (stereo unspecified)	PHOSPHO1 inh 89
Cc1ccccc1NC(=O)c1cc(S(=O)(=O)N2CCCCC2)ccc1N1CCOCC1	none (no result: PHOSPHO1 inh, eIF4H inh, A3G deaminase, PABP FP inh, A3A deaminase)
CC(=O)Nc1ccc(S(=O)(=O)NC(C)C(=O)NC(C)c2ccccc2)cc1 (stereo unspecified)	MLLE-PAM2 inh 49
